Tb PYK inh – blocks Trypanosoma brucei pyruvate kinase; Potency, µM (top dose mostly 76.8 µM), for the others: at the highest dose activity, negative = inhibition, hits mostly inhibitors; Q57TT1; TbPYK enzyme, Kinase-Glo Plus ATP luminescence, 45 min; 0.12% of 410,000 active; AID 624173; note: potency is the fitted concentration of half-maximal effect; % is set by controls: 0 for no effect and ±100 for the full control effect; nearly all actives have a fitted effect of over 50% in size
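Enzyme and substrate buffer are dispensed first and compound is pin-transferred. ADP at 130 uM final then starts the reaction, which runs 45 min at room temperature. Detection reagent is added for 10 min before luminescence is imaged.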
CHX counter – counter-screen for Shiga toxin inhibitors: cycloheximide protein synthesis inhibition; cell reporter, cycloheximide protein synthesis inhibition counterscreen; max response, %; 12% of 300,000 active; AID 2314; in the data active = max response mostly above about 13%, no sharp cut-off; inactive = mostly below about 14%; note: read at 38.3 µM for the half of the compounds with a filed dose; 0% is about no effect
FBPA Giardia inh – Giardia lamblia aldolase inhibition. 0.71% of 290,000 active. Potency, µM (top dose mostly 59.6 µM), inactives show top-dose activity, negative = inhibition, usual class: inhibitors. purified Giardia FBPA. AID 2451; note: potency is the fitted concentration of half-maximal effect; % is set by controls: 0 for no effect and ±100 for the full control effect; nearly all actives have a fitted effect of over 55% in size
Target sequence (A8B2U2 whole entry, looked up): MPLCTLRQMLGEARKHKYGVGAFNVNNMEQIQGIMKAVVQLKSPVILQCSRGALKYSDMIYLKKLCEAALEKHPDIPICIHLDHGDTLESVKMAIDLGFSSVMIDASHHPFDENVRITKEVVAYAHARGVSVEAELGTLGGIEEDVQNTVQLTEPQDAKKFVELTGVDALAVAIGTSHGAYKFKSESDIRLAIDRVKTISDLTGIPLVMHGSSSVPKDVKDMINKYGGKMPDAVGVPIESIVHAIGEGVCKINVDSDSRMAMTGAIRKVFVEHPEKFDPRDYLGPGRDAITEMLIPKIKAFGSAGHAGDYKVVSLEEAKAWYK
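40 nM FBPA preincubated 10 min at RT with compound (up to 57.5 uM final), then substrate plus GAPDH/TPI/NAD/arsenate coupling and diaphorase/resazurin added. Fluorescence read after 20 min at RT, 525/598 nm.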
Shiga toxin inh – blocks Shiga toxin action in Vero cells; AID 2315; 9.2% of 290,000 active; Vero cells, Shiga toxin protein synthesis inhibition reporter; inhibition, % at 38.7 µM; in the data active = inhibition mostly above about 28%, no sharp cut-off; inactive = mostly below about 43%; note: 0% is about no effect
LmPK inhibitor – blocks Leishmania mexicana pyruvate kinase activity; Q27686; purified LmPK, Kinase-Glo ATP luminescence, 1 h; Potency, µM (highest dose often 57.5 µM), for inactives: at the top dose activity change, negative = inhibition, most hits filed as inhibitors; 0.37% of 290,000 active; AID 1721; note: potency is the fitted concentration of half-maximal effect; % is set by controls: 0 for no effect and ±100 for the full control effect
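In 50 mM imidazole pH 7.2 with 7 mM MgCl2, LmPK (0.1 nM) turned over PEP (0.5 mM) and ADP (0.1 mM) for 1 h at room temperature. Luciferase read-out of ATP.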
Sm TGR block – inhibitors of Schistosoma mansoni thioredoxin glutathione reductase. Q962Y6. purified TGR, DTNB reduction, TNB absorbance 405 nm. Potency, µM (top dose mostly 114 µM), for inactives: at the highest dose activity change, negative = inhibition, most hits filed as inhibitors. 3% of 360,000 active. AID 485364; note: potency is the fitted concentration of half-maximal effect; % is set by controls: 0 for no effect and ±100 for the full control effect; nearly all actives have a fitted effect of over 60% in size
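Kinetic colorimetric format: TGR-catalysed, NADPH-driven DTNB reduction monitored via TNB absorbance. Enzyme dispensed at 20 nM; compound exposure 15 min at room temperature before reaction start.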
Numbers without * were called inactive; ? = inconclusive; . = not tested or not shown; [ ] = dose if it differs, or a comment. The full list was thinned out, with hits kept by preference. Unless noted, calls come from the whole dose curve; as a rule, active = well fitted curve in the direction sought with a large enough effect; inconclusive = small, poorly fitted or top-dose-only effect, or another doubt; inactive = no such curve, though single readings can be large; an effect the other way counts as inactive or inconclusive.

SMILES | Tb PYK inh | CHX counter | FBPA Giardia inh | Shiga toxin inh | LmPK inhibitor | Sm TGR block
CCNc1nc2c(c(=O)[nH]c(=O)n2C)n1CC(C)C | -2% | 6 | 3% | -8 | -1% | 5%
COc1cccc(/C=C2/SC(=O)N(C)C2=O)c1OCc1ccc(C(=O)O)cc1 | -3% | 9 | 14% | -5 | 15% | 0%
Cc1cc(C)cc(NC(=O)CC(C)n2nc(C)cc2C)c1 (centres undefined) | 4% | . | . | . | . | 0%
CC(=O)c1c(C)nc(-c2ccc(Cl)cc2)nc1N=CN(C)C | 0% | 46* | ? | 70* | 7% | -27%
O=C(Cn1nnc(-c2ccccc2F)n1)OCC(=O)c1ccccc1 | -5% | 7 | 11% | -7 | 1% | 0.79µM*
FC(F)C(F)(F)Oc1cccc(Nc2nccn3c(-c4cccc5cccnc45)cnc23)c1 | 6% | . | . | . | . | .
c1ccc(-c2nnc(CN3CCC4(CC3)OCCO4)o2)cc1 | -1% | 13 | 4% | 37 | -11% | 4%
Cc1cc(N2Cc3ccccc3C2)ccc1C=O | 3% | 19* | 7% | 70* | -17% | ?
CCc1ccccc1NC(=O)CC(NCc1ccccc1)C(=O)O (centres undefined) | 1% | -5 | -13% | -4 | 1% | -27%
CC(C)(C)OC(=O)N1CCC(c2c(C(=O)N3CCN(c4ccccc4F)CC3)cnn2C(C)(C)C)CC1 | 3% | . | . | . | . | 1%
COc1ccc2nc(NC(=O)c3ccoc3C)sc2c1 | ? | 48* | 5% | 38* | 5µM* | 2%
Clc1ccccc1/C=N/N1CCN(Cc2ccccc2)CC1 | 5% | 4 | ? | . | 5% | 1%
COc1ccc2cc3c(nc2c1)OCC3 | -1% | 20* | 3% | 102* | -3% | ?
Fc1ccc(NC(=S)N2CCCC2)cc1 | -9% | . | . | . | . | .
COc1ccc(-c2cc(C(=O)OCC(=O)NC3CC3)c3ccccc3n2)cc1 | -2% | . | . | . | . | -5%
COCc1cc(CN2CCN(C)CC2)c(O)c2ncccc12 | 9% | -4 | ? | -7 | 9% | 14µM*
CS(=O)(=O)c1ccc(S(=O)CC(=O)Oc2ccc(Cl)cc2)c([N+](=O)[O-])c1 (centres undefined) | -2% | -1 | -27% | 24 | 10% | 1.6µM*
O=c1c2ccccc2nc2oc3ccccc3n12 | -20% | 42* | 2% | 84* | -18% | -8%
O=C(NCC1CCCO1)c1sc2cc(Cl)ccc2c1Cl (centres undefined) | -4% | 54* | -2% | 76* | -8% | -6%
CC(OC(=O)C1CC(=O)N(Cc2ccco2)C1)C(=O)Nc1ccccc1[N+](=O)[O-] (centres undefined) | -10% | . | . | . | . | -7%
CC(=O)Nc1ccc(NC(=S)Nc2ccc(F)cc2)cc1 | -6% | -1 | 0% | 20 | -5% | ?
Cc1ccc(NC2CCCN(C(=O)c3ccc(C)c(N4CCNC4=O)c3)C2)cc1C (centres undefined) | 2% | 9.9* | . | 20 | -2% | -24%
COc1ccccc1C(=O)Nc1ccc(N2CCCCC2)cc1 | -19% | 45* | -6% | 65* | ? | 1%
CC(=O)c1c(C)[nH]c(C(=O)Nc2nccs2)c1C | 8% | 40* | -9% | 93* | 1% | -7%
Cc1cc(-c2nnc(-c3cc4ccccc4oc3=O)o2)c(C)n1-c1ccccc1 | -15% | 32* | 6% | 36 | -3% | 21%
SMILES | Tb PYK inh | CHX counter | FBPA Giardia inh | Shiga toxin inh | LmPK inhibitor | Sm TGR block
CCC(=O)N1CCc2cc(-c3csc(NC(=O)c4ccco4)n3)ccc21 | 0% | 28* | -15% | 55 | -7% | -10%
COc1ccc(OCc2cc(C(=O)N3CCCC(CO)C3)no2)c2ccccc12 (centres undefined) | 1% | 44* | . | 84* | -7% | ?
CN(CC(=O)Nc1ccc(Br)cc1)S(=O)(=O)c1cccc2nsnc12 | 1% | . | . | . | . | -3%
O=C(c1cnn2c(C(F)(F)F)cc(-c3ccccc3)nc12)N1CCCc2ccccc21 | -2% | 2 | 6% | -2 | 2% | 2%
CCCCNC(=S)NNC(=O)c1ccoc1C | 2% | 19* | 2% | 50 | -4% | 15%
Cc1ccc(Cl)cc1N1CCN(Cc2nnc(-c3ccc4c(c3)OCO4)o2)CC1 | -9% | . | . | . | . | 4%
Cc1ccc2nc(NC(=O)c3nc(SCc4ccccc4C)ncc3Cl)sc2c1 | -5% | . | . | . | . | 0%
COc1cc(-c2ccno2)ccc1S(=O)(=O)N1CCN(c2cc(C)ccc2C)CC1 | 4% | . | . | . | . | 0%
COC(=O)c1ccc(Cl)cc1NC(=O)N1CCC(CN2CCC(C)CC2)CC1 | 3% | . | . | . | . | 4%
C/C(=N\Nc1ccc(F)cc1F)c1cccs1 | . | 35* | -4% | 64 | -9% | -9%
CCOC(=O)c1sc2ncn(CC(=O)Nc3cc(C)on3)c(=O)c2c1C | -1% | . | . | . | . | -9%
O=C(Nc1ccc(N2CCCC2)cc1)c1cc2ccccc2o1 | -17% | 47* | -10% | 65* | -2% | -25%
C=Cc1ccc(Cn2c(C(=O)O)c(CNC3CCCCC3)c3ccc(C)cc32)cc1 | -4% | . | . | . | . | -3%
Cc1cc(NC(=O)c2ccccc2)sc1C | 3% | 33* | 4% | 56* | 13µM* | ?
CC1(c2ccc(OC(F)F)cc2)NC(=O)N(CC(=O)Nc2ccc3[nH]c(=O)[nH]c3c2)C1=O (centres undefined) | 1% | . | . | . | . | 1%
O=C(Nc1nc2c(s1)CN(Cc1ccccc1)CC2)c1c(F)cccc1F | 0% | 30* | -20% | 42* | 2% | ?
Cc1cc(C)nc(Sc2ncnc3c2oc2ccccc23)n1 | -7% | 28 | 0% | 50* | -7% | 3%
CCN(c1ccccc1)S(=O)(=O)c1ccc(C(=O)Nc2nnc(-c3ccco3)o2)cc1 | -6% | -5 | 3% | -7 | 2%[11.5 µM] | ?
CC(Nc1ccc(N2CCOCC2)cc1)C(=O)N1c2ccccc2CC1C (centres undefined) | ? | 11 | ? | 4 | -9% | 79µM*
O=C(c1cc(COc2ccc(F)cc2Cl)on1)N(CCO)Cc1cccs1 | 1% | 20* | . | 49 | -10% | 12%
COc1ccc(-c2cc(C(=O)N3CCCCC3)no2)cc1OC | 1% | 39* | 9% | 77* | -2% | -3%
